The source of these data is PubChem BioAssay (NCATS).

Values joined by “and” are separate entries in the source; they are usually repeats but may differ in a detail not shown here. Equal values may be shown once. Records with an inconclusive call do not appear. Unmarked numbers belong to inactive results. Active and inactive are the calls of the source. Calls follow the shape of the dose curve; as a rule, active = well fitted cell-killing curve with a large enough effect; inconclusive = small, poorly fitted or top-dose-only effect, or effect the other way; inactive = no such curve, though single readings can be large or run the other way.

Test [1] is described as follows: Viability qHTS for spleen associated tyrosine kinase inhibitor (SYKi) naive MV4-11 cells (AID 1963823). Also: nearly all actives have a fitted effect of over 40% in size. The method in brief:
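Read-out: CellTiter-Glo luminescence. Exposure: 72 hr, 37 C, 5% CO2, 95% humidity. Cells: MV4-11 without SYK inhibitor history, 500/well, qHTS format.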

Test [2] in a line: Viability qHTS for spleen associated tyrosine kinase inhibitor (SYKi) drug resistant MV4-11 cells (AID 1963824). Also: nearly all actives have a fitted effect of over 35% in size. In a few lines:
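SYK inhibitor-resistant MV4-11 AML cells, 500 per well, added to predispensed compounds and incubated 72 hr at 37 C, 5% CO2. Viability measured by CellTiter-Glo luminescence after 10 min at room temperature.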
Potency is read from the fitted curve at half-maximal effect.

Regarding `COc1cc(/C=C/C(=O)N2CCN(CC(=O)N3CCCC3)CC2)cc(OC)c1OC`, the Potency result in test [1] and in test [2] was “inactive” throughout.

For `Oc1cccc(Nc2ccnc3cc(-c4cccc(CN5CCOCC5)c4)sc23)c1`, the Potency was 0.291 µM (active) in test [1] and 0.461 µM (active) in test [2].

Turning to `O=C(Nc1ccc(OC(F)(F)Cl)cc1)c1cnc(N2CC[C@@H](O)C2)c(-c2ccn[nH]2)c1`, the results for the Potency in test [1] and in test [2] were 5.9 µM (active) and 6.61 µM (active), respectively.

For the compound `COc1cc2c(cc1OC)/C(=C/c1ccc(O)cc1)C(=O)N2`, the Potency was 8.2 µM (active) in test [1] and 18.4 µM (active) in test [2].

With `C=C1CC[C@H](O)CC1=C/C=C1\CCC[C@]2(C)[C@@H]([C@H](C)/C=C/[C@H](C)C(C)C)CC[C@@H]12`, the Potency in test [1] is 8.2 µM (active); in test [2] it was 9.2 µM (active).

As for `CC(C)CCNC(=O)c1ccc2c(c1)nc(Nc1n[nH]c3ccc(-c4ccccc4OC(F)(F)F)cc13)n2C1CCC(O)CC1` (stereo unspecified), the Potency in test [1] and in test [2] was 16.4 µM (active) each time.

For `C[C@@H]1CC[C@]2(C(=O)O)CC[C@]3(C)C(=CCC4[C@]5(C)C(CC[C@]43C)C(C)(C)[C@@H](O)[C@H](O)[C@@H]5O)C2[C@]1(C)O` (stereo partly specified), the Potency result in test [1] and in test [2] was “inactive” throughout.

`CCN1CCN(Cc2ccc(-c3cc4c(NC(C)c5ccccc5)ncnc4[nH]3)cc2)CC1` (stereo unspecified): the Potency is 0.92 µM (active) in test [1] and 1.3 µM (active) in test [2].

For `C[C@H](O)[C@H](O)[C@H]1CNc2nc(N)[nH]c(=O)c2N1`, the Potency entry in test [1] and in test [2] was “inactive” each time.

As for `COc1ccc(CCO[C@@H]2CCCC[C@H]2N2CC[C@@H](O)C2)cc1OC`, the Potency result in test [1] and in test [2] was “inactive” each time.

Turning to `C[C@@H]1O[C@@H](O[C@H]2[C@H](O[C@H]3[C@H](O[C@H]4CC[C@@]5(C)C(CC[C@]6(C)C5CC=C5[C@@H]7CC(C)(C)C[C@@H](O)[C@]7(C)CC[C@]56C)C4(C)C)O[C@H](C(=O)O)[C@@H](O)[C@@H]3O)O[C@H](C(=O)O)[C@H](O)[C@@H]2O)[C@H](O)[C@H](O)[C@H]1O` (stereo partly specified), the viability (% of control) in test [1] was 101% [at 9.25 µM]. The viability, % of control in test [2] is 89.8% [at 9.25 µM].

With `CN1c2c(nc(N)[nH]c2=O)NC[C@@H]1CNc1ccc(C(=O)N[C@@H](CCC(=O)O)C(=O)O)cc1`, the Potency entry in test [1] and in test [2] was “inactive” throughout.

With `CC1=C2CC(O)(C(C)(C)O)C(O[C@@H]3O[C@H](CO)[C@@H](O)[C@H](O)[C@H]3O)CC(C)C2CC1=O` (stereo partly specified), the Potency entry in test [1] and in test [2] was “inactive” in each case.

With `CC1(C)CCCC2(C)c3c4c(c(=O)oc(=O)c3=CCC12)=CCC1C(C)(C)CCCC41C` (stereo unspecified), the Potency entry in test [1] and in test [2] was “inactive” throughout.

In the case of `CC(C)(N)c1cc(C(=O)N[C@@H]2CCc3ccc(Oc4ccnc5c4CCC(=O)N5)cc3C2)cc(C(F)(F)F)c1`, the Potency in test [1] is 0.92 µM (active); in test [2], 1.3 µM (active).

Consider `C/C=C/[C@@H]1C=C[C@@H]2C[C@H](C)CC[C@H]2[C@]1(C)/C(O)=C1/C(=O)[C@@H](CO)N(C)C1=O`, for which the Potency in test [1] was 14.3 µM (active); in test [2], 16.1 µM (active).

For the compound `CC(C)CCC[C@@H](C)[C@H]1CC[C@H]2[C@@H]3CC=C4C[C@@H](OC(=O)NCCN(C)C)CC[C@]4(C)[C@H]3CC[C@]12C`, the values for the Potency in test [1] and in test [2] were 20.6 µM (active) and 16.4 µM (active), respectively.

Turning to `CCC(C)C1NC(=O)C2CCCN2C(=O)C(NC(C)=O)C(C)OC(=O)C(Cc2ccc(OC)cc2)N(C)C(=O)C2CCCN2C(=O)C(C(C)C)NC1=O` (stereo unspecified), the Potency entry in test [1] and in test [2] was “inactive” each time.

Take `CC(=O)c1c(O)cc2c(c1C)C(=O)CC(O)C2` (stereo unspecified): the Potency result in test [1] and in test [2] was “inactive” each time.

Turning to `CN1C/C=C/CCOc2cccc(c2)-c2ccnc(n2)Nc2cccc(c2)C1`, the Potency in test [1] is 0.417 µM (active); in test [2] it was 0.206 µM (active).

For `C[C@@H]1CN(Cc2ncccn2)C[C@H]1c1nc2c(cnn2C2CCOCC2)c(=O)[nH]1`, the Potency entry in test [1] and in test [2] was “inactive” throughout.

Turning to `CC(=O)CC(=O)Nc1ccc(Cl)c(C(F)(F)F)c1`, the Potency in test [1] was 9.2 µM (active); in test [2], 14.6 µM (active).

In the case of `Clc1ccc(Cn2c(CN3CCCC3)nc3ccccc32)cc1`, the Potency in test [1] is 14.8 µM (active); in test [2], 15 µM (active) and 14.8 µM (active).

Regarding `O=C(O)CCc1c(C(=O)O)[nH]c2cc(Cl)cc(Cl)c12`, the Potency result in test [1] and in test [2] was “inactive” throughout.

As for `O=Nc1c2[nH]c3ccccc3nc-2c2ccccc12`, the Potency is 5.8 µM (active) in test [1] and 10.3 µM (active) in test [2].

On to `CC1=C(CCC(C)O[C@@H]2O[C@H](CO)[C@@H](O)[C@H](O)[C@H]2O)C(C)(C)CC(O)C1` (stereo partly specified), for which the Potency entry in test [1] and in test [2] was “inactive” each time.

Take `CC(C)=CCC[C@](C)(O[C@@H]1O[C@H](CO[C@@H]2OC[C@@H](O)[C@H](O)[C@H]2O)[C@@H](O)[C@H](O)[C@H]1O)[C@H]1CC[C@]2(C)[C@@H]1[C@H](O)C[C@@H]1[C@@]3(C)CC[C@H](O[C@@H]4O[C@H](CO)[C@@H](O)[C@H](O)[C@H]4O[C@@H]4O[C@H](CO)[C@@H](O)[C@H](O)[C@H]4O)C(C)(C)[C@@H]3CC[C@]12C`: the Potency result in test [1] and in test [2] was “inactive” throughout.

For `COc1cc2c(cc1-c1c(C)noc1C)ncc1[nH]c(=O)n(C(C)c3ccccn3)c12` (stereo unspecified), the Potency in test [1] was 0.326 µM (active); in test [2], 0.366 µM (active).
